Laboratory results: the supplement of paper PMC4709259
± gives the standard deviation.

Columns and labels:
Jurkat [1] = assay: mean cell size (FSC-A) relative to DMSO control (fraction of control); higher = larger cells; settings: 48 h
Outline: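 Jurkat cells seeded at 600 cells/µl were incubated 1 h, then exposed for 48h to the Enzo Screen-Well FDA Approved Drug Library v2.0 at 25µM in 0.9% (v/v) final DMSO. Drugs that cut counts below 20% of controls were diluted 10-fold and retested, down to 25nM. Cell count and mean cell size (forward scatter area) were read on an Accuri C6 flow cytometer, relative to solvent-only controls. Plates held 6-12 controls; values are means of 3 biological replicates.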

Jurkat [2] = assay: cell count relative to DMSO control (fraction of control); higher = more cells (less growth inhibition); settings: 48 h

Structure (SMILES) | mean cell size (Jurkat [1]) | cell count (Jurkat [2])
O=C(c1ccccc1)c1ccc2n1CCC2C(=O)O (stereo not drawn) [Ketorolac Tromethamine] (concentration: 25 µM) | 0.907 ± 0.024 | 0.934 ± 0.038
C[C@]12CCC(=O)C=C1CC[C@@H]1[C@@H]2[C@@H](O)C[C@@]2(C)[C@H]1CC[C@]2(O)C(=O)CO [Hydrocortisone] (concentration: 25 µM) | 0.9165 ± 0.0081 | 0.72 ± 0.092
NS(=O)(=O)c1cc(C2(O)NC(=O)c3ccccc32)ccc1Cl (stereo not drawn) [Chlorthalidone] (concentration: 25 µM) | 1.03 ± 0.028 | 0.918 ± 0.044
COC1=CC(=O)C[C@@H](C)[C@]12Oc1c(Cl)c(OC)cc(OC)c1C2=O [Griseofulvin] (concentration: 2.5 µM) | 0.975 ± 0.02 | 0.865 ± 0.099
NC(=O)OCC(COC(N)=O)c1ccccc1 [Felbamate] (concentration: 25 µM) | 1.02 ± 0.053 | 0.755 ± 0.16
CC(C)OC(=O)C(C)(C)Oc1ccc(C(=O)c2ccc(Cl)cc2)cc1 [Fenofibrate] (concentration: 25 µM) | 1.01 ± 0.04 | 0.477 ± 0.067
CCOC(=O)[C@H](CCc1ccccc1)N[C@@H](C)C(=O)N1[C@H](C(=O)O)C[C@H]2CCCC[C@@H]21 [Trandolapril] (concentration: 25 µM) | 0.973 ± 0.044 | 0.924 ± 0.12
CC(=O)CCCCn1c(=O)c2c(ncn2C)n(C)c1=O [Pentoxifylline] (concentration: 25 µM) | 0.977 ± 0.028 | 1.09 ± 0.12
Nc1ncnc2c1ncn2[C@@H]1O[C@H](CO)[C@@H](O)[C@H]1O [Adenosine] (concentration: 25 µM) | 1 ± 0.041 | 0.73 ± 0.082
